Positions count from the first letter of the chain named. The full ranking holds about 16,000 sequences; the median of “ka relative to ugcaugu” is about 0.096, and the highest 2% start at about 0.35. Only a selection was taken, and the highest values are over-represented in it overall.
T1: RBFOX1 RRM RbFoxmut (Fox-RRM*) (Homo sapiens, UniProt Q9NWB1 109-208, R118D;E147R;N151S;E152T)
T1 sequence: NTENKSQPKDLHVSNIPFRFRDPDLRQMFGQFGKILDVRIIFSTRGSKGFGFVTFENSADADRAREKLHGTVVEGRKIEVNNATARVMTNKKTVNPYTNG

B1: UAAGAGC (DNA:RNA)
RNA: GGGAGACCGGAAUUCAGAUUGUCCUAAGAGCUUAAAUCCCGUCGUAGCCACCA
DNA 1: CAATCTGAATTCCGGTCTCCC
DNA 2: TGGTGGCTACGACGGGATT
B2: GACCGCG (DNA:RNA)
RNA: B1 RNA with U25G, A27C, G28C, A29G, G30C, C31G
DNA 1: CAATCTGAATTCCGGTCTCCC
DNA 2: TGGTGGCTACGACGGGATT
B3: GCACUUC (DNA:RNA)
RNA: B1 RNA with U25G, A26C, G28C, A29U, G30U
DNA 1: CAATCTGAATTCCGGTCTCCC
DNA 2: TGGTGGCTACGACGGGATT
B4: UGACGAC (DNA:RNA)
RNA: B1 RNA with A26G, G28C, A29G, G30A
DNA 1: CAATCTGAATTCCGGTCTCCC
DNA 2: TGGTGGCTACGACGGGATT
B5: GCCAGGU (DNA:RNA)
RNA: B1 RNA with U25G, A26C, A27C, G28A, A29G, C31U
DNA 1: CAATCTGAATTCCGGTCTCCC
DNA 2: TGGTGGCTACGACGGGATT
B6: UAUGCGU (DNA:RNA)
RNA: B1 RNA with A27U, A29C, C31U
DNA 1: CAATCTGAATTCCGGTCTCCC
DNA 2: TGGTGGCTACGACGGGATT
B7: GAAAGGG (DNA:RNA)
RNA: B1 RNA with U25G, G28A, A29G, C31G
DNA 1: CAATCTGAATTCCGGTCTCCC
DNA 2: TGGTGGCTACGACGGGATT
B8: GGCACGG (DNA:RNA)
RNA: B1 RNA with U25G, A26G, A27C, G28A, A29C, C31G
DNA 1: CAATCTGAATTCCGGTCTCCC
DNA 2: TGGTGGCTACGACGGGATT
B9: AUAACAC (DNA:RNA)
RNA: B1 RNA with U25A, A26U, G28A, A29C, G30A
DNA 1: CAATCTGAATTCCGGTCTCCC
DNA 2: TGGTGGCTACGACGGGATT

What follows are binders tested against T1, RBFOX1 RRM RbFoxmut (Fox-RRM*) (assay: EMSA; HiTS-Eq, 1 nM pool, 10 min; buffer printed only for the single-RNA assays: 10 mM Tris pH 7.5, 150 mM NaCl, 3.4 mM EDTA, 0.001% NP-40, 30 C). Settings: tags: His6 N-terminal (pET28a); label: 5' 32P.
In short: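 Purified RbFox RRM, wild type or mutant, was incubated for 10 min in 50 µL with 1 nM of a 5′-radiolabelled RNA pool carrying 7 randomized nucleotides, whose flanks were annealed to DNA oligonucleotides, over a series of increasing protein concentrations. Unbound RNA was resolved on 8% native PAGE, cut out, reverse-transcribed, barcoded by PCR and sequenced on an Illumina HiSeq 2500. Relative association constants were derived from changes in read counts for each RNA species versus the control reaction and normalised to the cognate motif.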

Binder	binding signal
B1	0.0654 KA relative to UGCAUGU
B2	0.101 KA relative to UGCAUGU
B3	0.0473 KA relative to UGCAUGU
B4	0.069 KA relative to UGCAUGU
B5	0.0955 KA relative to UGCAUGU
B6	0.108 KA relative to UGCAUGU
B7	0.0436 KA relative to UGCAUGU
B8	0.149 KA relative to UGCAUGU
B9	0.0733 KA relative to UGCAUGU

Reference: article PMC9911399, “Two distinct binding modes provide the RNA-binding protein RbFox with extraordinary sequence specificity”
